Bioassay records (PubChem BioAssay)
Most compounds without a hit are left out; they make up all but 1.2% or so of the library.
Avidin fluor: avidin bead compound fluorescence profile; AID 1775; Avidin beads, compound fluorescence 488/530 nm, flow cytometry; hits give high values; 220,000 compounds, 0.38% hits; fluorescence (KMESF) at 10 µM; in the data active means fluorescence above about 47
RGS4-Gao reg: human RGS4-Galphao interaction regulation; P09471; Multiplexed bead flow cytometry, RGS4-Galphao binding; actives lie on both sides; binding response (% of control), % at 10 µM; 220,000 compounds, 0.33% hits; AID 1415; in the data active means binding response below about 49% or above about 150%; inactive means in between;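 further: fluorescent Galphao activated with aluminum fluoride binding bead-coupled RGS4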
RGS16-Gao: RGS16-Galphao interaction regulator (human); 220,000 compounds, 0.38% hits; binding response (% of control), % at 10 µM; O15492+P09471; bead-based flow cytometry RGS16-Galphao binding, fluorescence; actives lie on both sides; AID 1441;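 further: Galphao activated by GDP with aluminum fluoride before binding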
RGS7-Gao reg: modulates binding of RGS7 to human Galphao; AID 1439; binding response (% of control), % at 10 µM; 220,000 compounds, 0.35% hits; P09471; Multiplexed bead flow cytometry; actives lie on both sides; in the data active means binding response below about 49% or above about 150%;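 further: fluorescent Galphao held in activated GDP-AlF4 state binding bead-coupled RGS7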
RGS8-Gao reg: regulators of human RGS8-Galphao interaction; 220,000 compounds, 0.34% hits; P09471; response (percent of control binding), % at 10 µM; multiplexed bead flow cytometry, RGS8-Galphao binding; actives lie on both sides; AID 1423; in the data active means response below about 60% or above about 140%; inactive means in between;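 further: Galphao activated as the GDP aluminium fluoride complex binding bead-coupled RGS8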
GSH bead fluor: compound fluoresces at 488/530 nm on GSH beads | GSH beads flow cytometry, compound fluorescence 488/530 nm; hits give high values | fluorescence (KMESF) at 10 µM | 190,000 compounds, 0.25% hits | AID 1776; in the data active means fluorescence above about 89;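 further: glutathione beads carrying GST-tagged Bcl family fusion proteins plus one bare bead set; values are compound well signal with DMSO vehicle wells as background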
RGS-Gao: regulators of human RGS4-Galphao interaction. shares compounds with RGS16-Gao. multiplexed bead flow cytometry, RGS–Galpha-o binding. RGS4–Galpha-o binding response, % at 10 µM. 1,600 compounds, 99% hits. AID 1504;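 further: fluorescently labeled Galpha-o bound to GDP with aluminium fluoride binding biotinylated RGS beads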
Avidin counter: counter-screen: compounds disrupting biotin binding to avidin beads; shares compounds with RGS16-Gao; streptavidin beads, fluorescein-biotin binding, flow cytometry; inhibition, % at 10 µM; 1,700 tested, under 10 active; AID 1783;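 active means inhibition above 50%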;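 further: median green fluorescence of gated singlet beads compared with DMSO control wells; 0% = DMSO wells and 100% = complete loss of bead fluorescence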
RGS8-Gao single: confirmation of regulators of human RGS8-Galphao interaction; AID 1836; bead-based flow cytometry RGS8-Galphao binding, fluorescence; actives lie on both sides; 1,700 compounds, 3% hits; shares compounds with RGS16-Gao; binding response (% of control), % at 10 µM; in the data active means binding response below about 72% or above about 130%; inactive means in between;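 further: Galphao activated as GDP AlF4 complex before binding bead RGS8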
RGS7-Gao single: confirmation of regulators of human RGS7-Galphao interaction; shares compounds with RGS16-Gao; bead-based flow cytometry RGS7-Galphao binding; actives lie on both sides; response (percent of control binding), % at 10 µM; 1,700 compounds, 7.8% hits; in the data active means response below about 75% or above about 130%; inactive means in between;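 further: fluorescent Galphao activated with GDP and aluminum fluoride binding bead-coupled RGS7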
RGS16-Gao conf: confirmation of regulators of human RGS16-Galphao interaction | response (% of control binding), % at 10 µM | 1,700 compounds, 4% hits | bead-based flow cytometry, RGS16-Galphao binding; actives lie on both sides | shares compounds with RGS16-Gao; in the data active means response below about 74% or above about 130%; inactive means in between;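 further: Galphao activated as the GDP aluminium fluoride complex binding bead-coupled RGS16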
RGS4-Gao single: confirmation of regulators of human RGS4-Galphao interaction | shares compounds with RGS16-Gao | RGS4-Galphao binding, multiplexed bead flow cytometry; actives lie on both sides | binding response (% of control), % at 10 µM | 1,700 compounds, 4% hits; in the data active means binding response below about 74% or above about 130%; inactive means in between
RGS19-Gao conf: confirmation of regulators of human RGS19-Galphao interaction. shares compounds with RGS16-Gao. bead-based flow cytometry RGS19-Galphao binding; actives lie on both sides. response (percent of control binding), % at 10 µM. 1,700 compounds, 5% hits. AID 1841; in the data active means response below about 50% or above about 160%; inactive means in between;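 further: 100% = no compound control and 0% = blank background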
Target sequence (P09471 whole entry, looked up): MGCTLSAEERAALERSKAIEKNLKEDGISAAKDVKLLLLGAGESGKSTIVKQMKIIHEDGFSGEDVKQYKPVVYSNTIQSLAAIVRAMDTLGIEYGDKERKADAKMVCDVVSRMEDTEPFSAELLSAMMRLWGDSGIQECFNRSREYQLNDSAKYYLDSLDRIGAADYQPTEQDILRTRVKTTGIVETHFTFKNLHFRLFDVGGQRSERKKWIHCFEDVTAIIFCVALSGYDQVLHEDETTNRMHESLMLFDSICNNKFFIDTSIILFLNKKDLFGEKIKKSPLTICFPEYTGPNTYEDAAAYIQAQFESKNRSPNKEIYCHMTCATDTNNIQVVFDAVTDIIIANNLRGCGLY
Target sequence (P49795 whole entry, looked up): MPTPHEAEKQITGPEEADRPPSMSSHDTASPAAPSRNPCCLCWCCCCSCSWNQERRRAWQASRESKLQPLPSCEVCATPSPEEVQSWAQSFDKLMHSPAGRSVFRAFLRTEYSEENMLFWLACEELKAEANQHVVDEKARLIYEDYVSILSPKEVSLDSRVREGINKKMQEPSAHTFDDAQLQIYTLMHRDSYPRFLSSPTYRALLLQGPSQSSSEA
* marks the source's active call; other numbers are inactive results; ? = inconclusive; · = no result given; [ ] = another dose, or the depositor's remark. Unless noted, how the calls were made is not given here.

SMILES	Avidin fluor	RGS4-Gao reg	RGS16-Gao	RGS7-Gao reg	RGS8-Gao reg	GSH bead fluor	RGS-Gao	Avidin counter	RGS8-Gao single	RGS7-Gao single	RGS16-Gao conf	RGS4-Gao single	RGS19-Gao conf
O=C(O)C1CCCN1S(=O)(=O)c1ccc2[nH]c(=O)c(=O)[nH]c2c1 (stereo not drawn)	22	158*[activator]	161	144	133	33	·	1	102	102	100	102	79
Cc1ccc(OCC(=O)Nn2c(C)nc3ccccc3c2=O)c(C(C)C)c1	12	98	102	100	100	24	·	·	·	·	·	·	·
COC(=O)c1cccc(NC(=O)c2onc3c2CCCC3)c1	17	100	98	101	100	16	·	·	·	·	·	·	·
O=C(Cn1c(C(F)(F)F)nc2ccccc21)Nc1ccccc1N1CCOCC1	8	48*	42	45*	54*	35	·	0	99	102	100	103	103
Oc1c(Cl)cc(Cl)c2cccnc12	8	97	95	99	98	19	·	·	·	·	·	·	·
CCN(CC)c1ccc(/C=N/OCC(=O)Nc2cccc(C)c2)cc1	23	105	105	102	101	23	·	·	·	·	·	·	·
O=C(NCCC1=CCCCC1)c1ccc(Cl)cc1	11	102	105	101	100	17	·	·	·	·	·	·	·
COc1ccccc1-c1c(C)nn2c(N3CCC(C)CC3)cc(C)nc12	0	17*	11*	?	22*	·	·	0	111	112	111	111	101
c1ccc(Oc2cc(-c3ccccc3)nc(-c3ccccc3)n2)cc1	4	27*	19*	18*	39*	10	·	0	97	97	95	97	105
O=C(NCc1ccccc1)c1ccc(C(=O)N(C2CCCCC2)C2CCCCC2)cc1	·	·	·	·	·	41	·	-1	93	86	90	93	86
CCOc1ccc(NS(=O)(=O)c2ccc3ncsc3c2)cc1	8	146	143	152*[activator]	134	15	146*	1	100	97	98	100	111
O=C(O)CSCC(=O)Nc1ccc(Br)c(C(F)(F)F)c1	-2	-38*	-12*	?	32*	·	·	-1	93	90	88	88	93
CCN(CC)S(=O)(=O)c1cccc(NC(=O)COC(=O)c2cc(=O)c3ccccc3o2)c1	8	103	102	97	107	9	·	·	·	·	·	·	·
Nc1n[nH]c(N)c1N=Nc1ccccc1	11	102	108	99	100	23	·	·	·	·	·	·	·
CC(=O)Nc1nc2c(C)c(Cl)ccc2s1	7	96	99	?	82	·	·	2	104	102	110	101	99
